In PubChem BioAssay (NCI) one finds growth data, which are given here for 40 molecules.

About 83,000 compounds went through this panel and 20% of them were active in at least one assay; those are over-represented in the sample as a whole.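 Activity criterion: percent growth below 10, measured after cells in 96-well plates were exposed to a single compound concentration for 48 hours.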 A number with no mark means an inactive call. Active and inactive are the calls of the source.

The test system of this experiment is SN12C renal. Put plainly: NCI-60 one-dose screen, 48 h (100 = growth as untreated, 0 = no growth, -100 = all killed). The conditions noted are these: 10 µM unless noted. As to the method:
Growth inhibition of the SN12C human tumor cell line is measured as a screen for anti-cancer activity. Cells are grown in 96 well plates and exposed to the test compound for 48 hours. Compounds are tested at a single concentration, which is 10^-5 M for most compounds. The reported endpoint is percent growth (GI% or GIPRCNT), where numbers from 0 - 100% represent growth inhibition, and numbers from -100% - 0 represent cell death. For example, a value of 40 represents 60% growth inhibition. A value of 0 means no net growth occurred over the course of the experiment. A value of -40 indicates 40% of cells at the beginning of the experiment died by the end of the experiment. A value of -100 means all cells are dead at the end of the experiment.
NCI-60 Human Tumor Cell Lines Screen was performed using the standard one-dose NCI protocol, which is described in more detail at https://dtp.cancer.gov/discovery_development/nci-60/default.htm.
Compounds with GIPRCNT values below 10 were considered active. Activity score was based on GIPRCNT using the following formula: […]
Score is 0 for GIPRCNT values of 100 or above, 50 for GIPRCNT values of 0, and 100 for GIPRCNT values of -100.
As for `COc1ccc(/C=C/c2nc(NCCCN(C)C)c3ccccc3n2)cc1`, the growth is 86.7%.
In the case of `NC(N)=N/N=C/c1cccc(Cl)c1Cl` it was 90.1%; in that of `O=C1NN(C(=O)c2ccccc2)C(c2ccc(Cl)c(Cl)c2)=C/C1=C\c1ccccc1[N+](=O)[O-]`, 30.7% [6.75 µM]; in that of `O=C(Nc1ccccc1)c1cc2ccccc2s1`, 91.4%.
In the case of `C=CCOC(=O)C1=C(C)NC2=C(C(=O)CC(C)(C)C2)C1c1ccc(OC)cc1` (stereo not given) it was 106%; in that of `CCN(CC)c1ccc(/C=C2/NC(=O)NC2=O)cc1`, 55.9%; in that of `O=C(O)c1cc2cc(OCc3ccccc3)ccc2[nH]1`, 97.1%.
In the case of `CC(=O)Nc1c(Br)cc2c(c1Br)Cc1cc(Br)ccc1-2` it was 83.1%.
As for `Nc1nc(N)c2cc(NCc3ccc(Cl)c(Cl)c3)ccc2n1`, the growth is -79.5% (active).
To `Cc1cc(N)cc(C)c1-c1c(Br)cc(N)cc1Br` belongs 47.9%; to `CCn1c(Cc2ccccc2Nc2c(Cl)cccc2Cl)nnc1SCC(=O)Nc1cccc(OC)c1`, 66.6%; to `CCN(CC)CC(=O)Nc1c(C)ccc(N)c1C`, 99.4%.
To `CN(C)CC(=O)c1ccc2cc(Br)c3ccccc3c2c1` belongs 72.6%; to `OCCN(CCO)c1ccc2ccccc2c1`, 94.2%; to `Fc1ccc(-c2cnc3nonc3n2)c(F)c1`, 107%.
To `COc1ccc2nc(C)cc(Sc3nc4ccccc4s3)c2c1` belongs 40.5%; to `C#Cc1cccc(Nc2nc3cc([N+](=O)[O-])ccc3nc2Nc2ccc(O)cc2)c1`, 24.9%; to `Clc1ccc(-c2cnc3c(-c4ccnc(N5CCNCC5)c4)cnn3c2)cc1`, 10.9%.
As for `CCN(CC)CCCCCCCCNc1c2ccc(Cl)cc2nc2ccc(OC)cc12`, the growth is -19.7% (active).
To `Cc1cc([N+](=O)[O-])c(C)cc1N` belongs 106%; to `Cc1ccc(NC(=O)c2sc3nc4c(cc3c2N)C(=O)CCC4)cc1Cl`, 119%; to `CNC1=C([N+](=O)[O-])C(c2ccccc2O)C(C#N)=C(c2cccs2)O1` (stereo not given), 98.2%.
To `O=C1/C(=C/c2ccccc2)SC(=Nc2ccccc2)N1Nc1ccccc1` belongs -58.3% (active); to `CC(C)(C)c1cc(C[P+](c2ccccc2)(c2ccccc2)c2ccccc2)cc(C(C)(C)C)c1O`, 12.2%; to `O=[N+]([O-])c1ccc(Sc2nc(Cl)nc(NC3CCCC3)n2)cc1`, -88.9% [100 µM] (active).
In the case of `CCN(CC)CCNC(=O)C(F)(F)C(F)(F)C(F)(F)F` it was 108%.
For `COCc1nc(NS(=O)(=O)c2ccc(N)cc2)nc(C)c1Br`, the growth was 108%.
To `CCOC(=O)c1ccc(NC(=O)CSC(N)=O)cc1` belongs 107%; to `CN(C)c1nc(-c2ccco2)n2nc(-c3ccc(Cl)cc3)cc2n1`, 86.6%.
In the case of `CS(=O)(=O)c1ccc(C(=O)N/N=C/c2ccc3c(c2)OCO3)cc1` it was 99.2%.
To `O=S1(=O)NCCN1CCNc1nccc(-c2c(-c3cccc(O)c3)nc3sccn23)n1` belongs 95.2%; to `S=C(S)Oc1cccc2cccnc12`, 89.8%.
Regarding `NS(=O)(=O)c1ccc(CCn2c(SCC(=O)N/N=C/c3ccccc3O)nc3ccccc3c2=O)cc1`, the growth was 51.3%.
Consider `NS(=O)(=O)c1ccc(CCn2c(SCC(=O)N/N=C/c3cc4ccccc4[nH]3)nc3ccccc3c2=O)cc1`, for which the growth was 73.4%.
In the case of `CCOC(=O)C1C(=O)C=C(c2cc(OC)c(OC)c(OC)c2)CC1c1sc(N(C)Cc2ccccc2)nc1Cl` (stereo not given) it was 80.6%.
In the case of `CCOc1cc(/C=N\NC(=O)C[N+](C)(C)C)ccc1O` it was 109%; in that of `Cn1cnc([N+](=O)[O-])c1S(=O)(=O)Oc1ccccc1`, 99.2%.
In the case of `O=C1CCCN1C(O)CCN(Cc1ccccc1)Cc1ccc(Cl)cc1` (stereo not given) it was 101%; in that of `COc1ccc(-c2nn(C(=O)NCCN(C)C)cc2-c2ccncc2)cc1Cl`, 49.6%.
In the case of `c1cc2c(cc1-c1cnc3nonc3n1)OCO2`, the growth was 103%.
